pPAFAH FP inh: pPAFAH (human) enzyme inhibition; Q13093; recombinant pPAFAH, FP-rhodamine probe fluorescence polarization; inhibition, % at 3.39 µM; actives 1.5% (n = 330,000); AID 463082;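 active = inhibition above the mean inhibition across the screen plus 3 SD, cut at about 25% in these data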;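 also: inhibitors block binding of the rhodamine activity-based probe so polarization drops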
HTRA1 inh: HTRA1 (human) protease inhibition; Q92743; recombinant HTRA1, FP-rhodamine activity-based probe, fluorescence polarization; inhibition, % at 5.96 µM; actives 0.5% (n = 340,000); AID 504803; in the data active = inhibition above about 36%
PAFAH1B3 inh: inhibitors of human PAFAH1B3. Q15102. inhibition, % at 3.39 µM. recombinant PAFAH1B3, FP-rhodamine probe, fluorescence polarization. actives 0.28% (n = 340,000);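 active = inhibition above the screen-wide average of all tested compounds plus 3 SD, cut at about 25% in these data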
PAFAH2 FP inh: inhibitors of human PAFAH2. Q99487. recombinant PAFAH2, FP-rhodamine activity probe, fluorescence polarization. inhibition, % at 3.39 µM. actives 0.99% (n = 340,000). AID 492956;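 active = inhibition above the mean over all tested compounds plus 3 SD, cut at about 30% in these data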;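 also: inhibitors block probe labeling of enzyme so polarization drops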
PAFAH1B2 FP inh: blocks human PAF acetylhydrolase 1b catalytic subunit 2. recombinant PAFAH1B2, FP-rhodamine activity probe, fluorescence polarization. actives 1.2% (n = 340,000). AID 492953. P68402. inhibition, % at 3.39 µM;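 active = inhibition above the mean of all tested compounds plus 3 SD, cut at about 24% in these data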
DAGLB inhibitor: diacylglycerol lipase beta (human) inhibition | Q8NCG7 | HEK293T DAGLB membrane lysate, EnzChek fluorogenic substrate | inhibition, % at 5.17 µM | actives 0.059% (n = 340,000) | AID 504411; in the data active = inhibition above about 34%
Target sequence (Q8NCG7 whole entry, looked up): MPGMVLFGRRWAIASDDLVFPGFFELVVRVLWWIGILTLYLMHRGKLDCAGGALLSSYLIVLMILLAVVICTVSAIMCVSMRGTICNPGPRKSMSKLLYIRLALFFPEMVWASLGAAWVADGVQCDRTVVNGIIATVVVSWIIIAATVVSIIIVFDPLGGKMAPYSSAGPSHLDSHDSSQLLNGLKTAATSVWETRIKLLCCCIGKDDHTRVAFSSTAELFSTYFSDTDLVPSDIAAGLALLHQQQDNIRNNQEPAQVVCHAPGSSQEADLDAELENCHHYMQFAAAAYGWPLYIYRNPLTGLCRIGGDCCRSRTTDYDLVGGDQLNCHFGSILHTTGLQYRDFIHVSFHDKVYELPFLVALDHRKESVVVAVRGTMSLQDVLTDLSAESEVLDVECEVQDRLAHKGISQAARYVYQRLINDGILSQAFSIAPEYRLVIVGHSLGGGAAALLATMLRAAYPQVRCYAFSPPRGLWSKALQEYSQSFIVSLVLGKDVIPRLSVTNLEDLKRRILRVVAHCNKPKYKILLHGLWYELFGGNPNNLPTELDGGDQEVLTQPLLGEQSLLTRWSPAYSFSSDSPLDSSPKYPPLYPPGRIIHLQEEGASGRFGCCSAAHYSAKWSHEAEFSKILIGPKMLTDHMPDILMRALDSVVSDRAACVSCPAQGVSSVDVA
Numbers stand for hits; – = inactive; · = no result shown. An excerpt weighted towards active compounds, which were near 2.8% of everything screened.

SMILES	pPAFAH FP inh	HTRA1 inh	PAFAH1B3 inh	PAFAH2 FP inh	PAFAH1B2 FP inh	DAGLB inhibitor
c1ccc(CNc2nc(CN3CCOCC3)nc3scc(-c4ccccc4)c23)cc1	34	–	–	–	–	–
O=C(NNC(=O)c1cc2ccccc2o1)c1ccncc1	–	–	–	–	–	–
Cc1cc(C(C)(C)C)cc(S(=O)(=O)Nc2ccc(O)c(C(=O)O)c2)c1C	–	–	–	–	46.9	–
CSCCC(NC(=O)COc1ccccc1)C(=O)N1CCCC(C(F)(F)F)C1 (stereo not drawn)	–	–	–	–	–	–
CC(C(=O)Nc1ccc(F)cc1Cl)N1CCN(S(=O)(=O)c2cccs2)CC1 (stereo not drawn)	–	–	–	–	–	–
CN(CCCn1cnc2c(OCc3ccccc3)ncnc21)Cc1ccco1	·	–	·	·	·	–
CCN(c1ccc(OCC(=O)OCC(=O)Nc2ccc(F)c(F)c2F)cc1)S(=O)(=O)c1ccccc1	–	–	–	–	40	–
O=C(Nc1cc(S(=O)(=O)N2CCOCC2)ccc1N1CCOCC1)c1cccs1	–	–	–	–	–	–
COC(=O)c1c(NC(=O)/C=C/C(=O)O)sc(C)c1-c1ccc(C)cc1	–	–	–	–	–	–
O=S(=O)(c1ccc(Br)cc1)N1CCN(Cc2ccco2)CC1	–	–	–	–	26	–
C/C(=N/NC(=O)CN1CCN(S(=O)(=O)c2ccc(C)cc2)CC1)c1cccc(O)c1	–	–	–	–	25	–
COCCn1c(C)c(C)c(S(=O)(=O)c2ccccc2)c1N	–	–	41	59	41	–
Cc1ccc(CNC(=O)CCOc2ccc(C(C)(C)C)cc2)cc1	–	–	–	–	29.8	–
CCOc1ccc(C(=O)N2CCSC2=S)cc1	–	–	–	–	–	–
CC(c1ccccc1)C(NC(=O)OCC1c2ccccc2-c2ccccc21)C(=O)O (stereo not drawn)	–	–	–	–	29	–
O=C(COc1ccc(Cl)cc1)N1CCN(S(=O)(=O)c2ccccc2)CC1	–	–	–	–	–	–
Cc1nc(Nc2ccccc2)sc1-c1ccccc1	27	–	–	–	–	–
COc1ccc(-c2cc(=O)c3c(O)cc(O)cc3o2)cc1	–	–	–	–	–	–
O=C(Cn1c(=O)oc2ccccc21)Nc1cccc(Cl)c1	–	–	–	–	–	–
O=C1CCn2c1c(O)c1ccccc1c2=O	·	–	–	–	–	–
O=C1N[C@@H](Cc2c[nH]c3ccccc23)COC(=O)[C@@H](Cc2ccc(F)cc2)CC/C=C/C[C@@H]1CC(=O)N(CCO)Cc1ccccc1	–	–	–	–	34	–
O=C1C(=O)N(CCCc2ccccc2)c2ccccc21	27	–	–	–	–	–
Cc1cc(C)n(-c2ccc(C(=O)OCC(=O)Nc3ccc([N+](=O)[O-])cc3)cc2)n1	25	–	–	–	–	–
NC(Cc1c[nH]c2ccc(OCc3ccccc3)cc12)C(=O)O (stereo not drawn)	26	–	–	–	–	–
CC(=O)Nc1ccc(N2C(=O)CSC2c2ccc([N+](=O)[O-])cc2)cc1 (stereo not drawn)	–	–	–	–	–	–
SMILES	pPAFAH FP inh	HTRA1 inh	PAFAH1B3 inh	PAFAH2 FP inh	PAFAH1B2 FP inh	DAGLB inhibitor
O=[N+]([O-])c1ccccc1S(=O)(=O)NCCSc1ccccc1	–	–	–	–	29	–
O=C(O)c1ccc(N/N=C/c2cn(Cc3ccc(F)cc3)c3ccccc23)cc1	29	–	–	–	–	–
CCOc1ccccc1NC1=NCC(=O)N1Cc1ccc(F)cc1	32	–	–	–	–	–
Cc1cc(NC(=O)COC(=O)c2ccc(Cl)cc2)no1	·	–	·	·	·	–
CCC(CO)Oc1cc(NC(=O)Cc2ccccc2)c2ncn(C(C)C)c2c1 (stereo not drawn)	26	–	–	–	–	–
N#Cc1ccc(Oc2ccc(C#N)c(C#N)c2)cc1C#N	·	–	–	–	–	–
COc1ccc(NS(=O)(=O)c2cccc(-c3n[nH]c(=S)n3Cc3ccccc3)c2)cc1	27	–	–	–	–	–
O=C(CCN1C(=O)/C(=C/c2ccco2)SC1=S)Nc1ccc(O)cc1C(=O)O	·	–	–	–	–	–
CC(C)NC(=O)COC(=O)c1ccc(Oc2ccccc2)cc1	25.9	–	–	67.2	–	–
COc1cc(-c2nc3ccc(C)cn3c2NCc2ccccc2)ccc1-c1cccc(Cl)c1	30.4	–	–	–	–	–
C/C(CC(=O)Nc1ccc(N(C)C)cc1)=N\NC(=O)c1ccc(C(C)(C)C)cc1	–	–	–	37	–	–
CS(=O)(=O)c1nc(-c2ccccc2)cc(C(F)(F)F)n1	25.1	–	–	–	–	–
O=C(O)C1=CC(=C(c2ccc(O)c(C(=O)O)c2)c2ccc(O)c(C(=O)O)c2)C=CC1=O	66	·	·	·	·	·
CC(=O)c1sc(NC(=O)C2(F)C(F)(F)C(F)(F)C(F)(F)C(F)(F)C2(F)F)nc1C	–	–	–	–	39	–
Nc1cc2nsnc2cc1Br	–	–	59	56	43	–
Cc1ccc(S(=O)(=O)/N=C2/C=C(Sc3ncn[nH]3)C(=O)c3ccccc32)c(C)c1	–	·	·	·	·	·
O=C(NCC1CCCO1)c1cccc(S(=O)(=O)Nc2ccc(SC(F)F)cc2)c1 (stereo not drawn)	34	–	–	–	–	–
N#CCNC(=O)C1c2ccccc2Oc2ccccc21	–	–	–	–	–	–
CCOc1ccccc1OCCCC(=O)N1CCN(S(=O)(=O)c2ccc(C)cc2)CC1	–	–	–	–	29.4	–
CCn1cc(Cl)c(C(=O)Nc2nccs2)n1	·	–	–	–	–	–
Cc1cccc(C2=NN(c3ccc(Br)cc3)[C@@H](C(=O)N3CCOC3=O)[C@@H]2c2ccc(F)cc2)c1	30	–	–	–	–	–
CCOc1ccc2oc(C(=O)OCC(=O)NC3CCCCC3)c(C)c2c1	26	–	–	61	–	–
Cc1nc(SCc2ccc(Br)cc2)[nH]c(=O)c1C	34	–	–	–	74	–
CCCCC(=O)NC1(C(F)(F)F)NC(=O)N(C)C1=O (stereo not drawn)	–	–	–	–	–	–
O=C(COC(=O)c1cccc(-n2cnnn2)c1)c1ccccc1	–	–	–	–	–	–
CC1CC=CCC1(CO)CO (stereo not drawn)	·	–	–	–	–	–
COc1c2ccc(OCC/C(C)=C/C(=O)C=C(C)C)cc2nc2occc12	–	–	–	–	–	–
